PubChem BioAssay (EPA / NIEHS)
Inconclusive results are not listed. Activity calls are given as the source filed them. Rule for the calls, unless noted: active = hit-call score of the fitted dose curve at least 0.9, where 1 is the maximum; inconclusive = response in the unintended direction; inactive = score below 0.9.

What was measured:
[1] = TOX21_p53_BLA_p2_viability: Viability Assessment in the Tox21 HCT-116 p53 Agonism Beta-lactamase Assay, Phase 2 (AID 2283591);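 note: compound exposure lasted 16 h at 37 °C; actives lower the ATP signal meaning cytotoxicity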
Summary of the method: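 Cytotoxicity readout: CellTiter-Glo ATP luminescence, 30 min at room temperature, after the beta-lactamase read. Cells were HCT116 exposed 16 h at 37C to compounds pin-transferred at 217-fold dilution from DMSO stocks.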

[2] = biological target: Cellular tumor antigen p53 (Homo sapiens) (UniProt P04637); test: TOX21_p53_BLA_p2_ratio: Tox21 HCT-116 p53 Agonism Beta-lactamase Assay, Ratio, Phase 2 (AID 2283592)
Summary of the method: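 Ratio endpoint: beta-lactamase cleavage of CCF4-AM, blue (460 nm) over green (530 nm). HCT116 reporter line; 16 h treatment, 37C; substrate 2 h RT.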

[3] = biological target: Cellular tumor antigen p53 (Homo sapiens) (UniProt P04637); test: TOX21_p53_BLA_p3_ratio: Tox21 HCT-116 p53 Agonism Beta-lactamase Assay, Ratio, Phase 3 (AID 2283596)
Summary of the method: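 Cells were seeded at 4000/well, rested 5 h at 37C, then dosed with DMSO compound solutions (217-fold dilution) for 16 h. CCF4-AM substrate was loaded for 2 h at room temperature, and the 460/530 nm emission ratio was fitted for gain of signal versus DMSO.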

[4] = biological target: Cellular tumor antigen p53 (Homo sapiens) (UniProt P04637); test: TOX21_p53_BLA_p5_ratio: Tox21 HCT-116 p53 Agonism Beta-lactamase Assay, Ratio, Phase 5 (AID 2283599)
Summary of the method: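 Beta-lactamase reporter ratio (blue 460 nm over green 530 nm, 405 nm excitation) after 2 h CCF4-AM loading, in HCT-116 cells exposed 16 h at 37 C to compounds pinned at 217-fold dilution. Increases relative to DMSO baseline scored.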

[5] = TOX21_p53_BLA_p5_viability: Viability Assessment in the Tox21 HCT-116 p53 Agonism Beta-lactamase Assay, Phase 5 (AID 2283600)
Summary of the method: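 Luciferase-coupled ATP quantitation of cells treated for 16 h (37C, 5% CO2) with test chemicals delivered in DMSO via a 217-fold dilution; 4000 cells/well; reagent incubated 30 min at room temperature before luminescence reading.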

[6] = biological target: Cellular tumor antigen p53 (Homo sapiens) (UniProt P04637); test: TOX21_p53_BLA_p4_ratio: Tox21 HCT-116 p53 Agonism Beta-lactamase Assay, Ratio, Phase 4 (AID 2283601)
Summary of the method: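 Signal is the blue/green (460nm/530nm) ratio of cleaved versus uncleaved CCF4-AM substrate, read after 2 h substrate loading. Cells were HCT116 carrying the p53-responsive beta-lactamase reporter, dosed 16 h at 37C, 5% CO2; CellTiter-Glo measured in parallel.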

[7] = CCTE_Harrill_HTTr_Viability_MCF7: CCTE's 6-hour Cell Viability Assessment for the High-Throughput Transcriptomics (HTTr) Platform, in MCF-7 cells cultured in DMEM + 10% fetal bovine serum, Harrill Lab (AID 2284010; active = hit-call score of the fitted dose curve at least 0.9, where 1 is the maximum; inactive = score below 0.9)
Summary of the method: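 Read-out is propidium iodide gain of signal by high-content imaging, reflecting membrane integrity loss. Measurements are taken 6 h after dosing, eight concentrations per chemical, with DMSO serving as baseline for bidirectional curve fitting.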

[8] = CCTE_Harrill_HTTr_Apoptosis_MCF7: CCTE's 6-hour Apoptosis Assessment for the High-Throughput Transcriptomics (HTTr) Platform, in MCF-7 cells cultured in DMEM + 10% fetal bovine serum, Harrill Lab (AID 2284011; active = hit-call score of the fitted dose curve at least 0.9, where 1 is the maximum; inactive = score below 0.9)
Summary of the method: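 MCF-7 cells in DMEM + 10% fetal bovine serum were exposed to chemicals for 6 hours over an eight-point dilution series. Caspase-3/7 activation was imaged by high content imaging with CellEvent Caspase 3/7 Green; bidirectional fitting used DMSO as baseline.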

[9] = CCTE_Harrill_HTTr_CellCount_MCF7: CCTE's Cell Proliferation Assessment for the High-Throughput Transcriptomics (HTTr) Platform, Harrill Lab (AID 2284012);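 note: cells exposed to compound for six hours; intended direction is loss of nuclei count meaning fewer cells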
Summary of the method: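 Cell count served as viability reporter: loss of Hoechst-stained nuclei, counted by high content imaging, marks decreased growth or survival. Exposure was 6 h in MCF-7 cells across eight concentrations, with DMSO as baseline.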

Measured: AC50

Chain of Cellular tumor antigen p53 (Homo sapiens) (P04637 whole entry, looked up): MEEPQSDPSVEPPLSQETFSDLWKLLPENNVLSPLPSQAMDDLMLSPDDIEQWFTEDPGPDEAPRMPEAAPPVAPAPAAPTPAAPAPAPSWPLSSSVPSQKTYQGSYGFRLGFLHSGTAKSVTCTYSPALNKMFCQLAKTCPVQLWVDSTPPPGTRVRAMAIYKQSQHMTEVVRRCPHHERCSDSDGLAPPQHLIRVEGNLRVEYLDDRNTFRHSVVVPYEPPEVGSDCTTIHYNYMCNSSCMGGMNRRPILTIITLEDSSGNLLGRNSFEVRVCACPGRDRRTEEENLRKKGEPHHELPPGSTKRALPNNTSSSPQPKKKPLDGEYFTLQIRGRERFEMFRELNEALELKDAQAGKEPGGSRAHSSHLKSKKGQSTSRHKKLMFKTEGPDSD

Cc1cc(=O)oc2cc(O)cc(O)c12
active: [6] 41.7 µM
inactive: [1] | [2] | [3] | [4] | [5]

CC1=C(C(=O)O)N2C(=O)[C@@H](NC(=O)[C@H](N)c3ccc(O)cc3)[C@H]2SC1
not listed: [7] | [8] | [9]
inactive: all other assays above

O=C(O)c1cccc(Cl)c1Cl
not listed: [7] | [8] | [9]
inactive: all other assays above

CCC(=O)OC(=O)CC
not listed: [7] | [8] | [9]
inactive: all other assays above

COc1cc(NS(=O)(=O)c2ccc(N)cc2)ncn1
not listed: [7] | [8] | [9]
inactive: all other assays above

C#CCN(C)CCCOc1ccc(Cl)cc1Cl
not listed: [7] | [8] | [9]
inactive: all other assays above

C=CCn1cc[n+](C)c1
not listed: [7] | [8] | [9]
inactive: all other assays above

CC(C)Cn1cnc2c(N)nc3ccccc3c21
inactive: [1] | [2] | [3] | [4] | [5]

CO[C@H]1C[C@H](O[C@H]2[C@H](C)[C@@H](O[C@@H]3O[C@H](C)C[C@H](N(C)C)[C@H]3O)[C@@H](C)C[C@]3(CO3)C(=O)[C@H](C)[C@@H](O)[C@@H](C)[C@@H](C)OC(=O)[C@@H]2C)O[C@@H](C)[C@@H]1O
inactive: [1] | [2] | [3] | [4] | [5]

CCOC(=O)COc1ccc2c(C)c(CCN(CC)CC)c(=O)oc2c1
not listed: [7] | [8] | [9]
inactive: all other assays above

CC=CC(=O)CC
inactive: [1] | [2] | [3] | [4] | [5]

C[S+](CC[C@H](N)C(=O)O)C[C@H]1O[C@@H](n2cnc3c(N)ncnc32)[C@H](O)[C@@H]1O (stereo not given in full)
not listed: [7] | [8] | [9]
inactive: all other assays above

CCCCCC=CCC1CC(=O)OC1=O (stereo not given)
not listed: [7] | [8] | [9]
inactive: all other assays above

O=Cc1ccc(Cl)cc1
not listed: [7] | [8] | [9]
inactive: all other assays above

CC(C)(C)OCC1CO1 (stereo not given)
not listed: [7] | [8] | [9]
inactive: all other assays above

C/C=C/C=C/CO
not listed: [7] | [8] | [9]
inactive: all other assays above

C=C(C)C1CC=C(C)C(O)C1 (stereo not given)
not listed: [7] | [8] | [9]
inactive: all other assays above

OCc1ccccc1O
inactive: [1] | [2] | [3] | [4] | [5]

CCCN(CCC)CCc1cccc2c1CC(=O)N2
inactive: [1] | [2] | [3] | [4] | [5]

CCCCCCCC
not listed: [7] | [8] | [9]
inactive: all other assays above

O=C(O)c1ccccc1C(=O)Nc1ccc(S(=O)(=O)Nc2nccs2)cc1
inactive: [1] | [2] | [3] | [4] | [6]

C=CCSCC1Nc2cc(Cl)c(S(N)(=O)=O)cc2S(=O)(=O)N1 (stereo not given)
inactive: [1] | [2] | [3] | [6]
active: [4] 0.059 nM

CN(C)CCC=C1c2ccccc2CSc2ccccc21
active: [6] 16.6 µM
inactive: [1] | [2] | [3] | [4]

C=CC(=O)OCCOC(=O)CCC(=O)O
inactive: [1] | [2] | [3] | [4] | [6]

C[C@@H]1CN(c2c(F)c(N)c3c(=O)c(C(=O)O)cn(C4CC4)c3c2F)C[C@H](C)N1
inactive: all assays above

c1coc(Cn2cccc2)c1
not listed: [7] | [8] | [9]
inactive: all other assays above

CC(C)[C@@H](N)C(=O)O
inactive: [1] | [2] | [3] | [4] | [6]
